# Measurements taken from PubChem BioAssay (Tox21).
# Results filed as inconclusive are left out. Values without a mark were called inactive. The source made the active and inactive calls. The call rests on the fitted dose curve; in most records, active means well fitted cell-killing curve with a large enough effect in the repeat runs; inconclusive means weak or mixed curves; inactive means no such curve, though single readings can be large or run the other way.
# Experiment: qHTS assay to identify small molecule antagonists of the androgen receptor (AR) signaling pathway - cell viability counter screen (AID 743033; further: nearly all actives have a fitted effect of over 45% in size)
# Settings: AR-bla HEK293 viability, CellTiter-Glo luminescence, 16 h; series mostly up to 58.5 µM; activity change, negative = cytotoxicity: at the top concentration
# Description: National Center for Advancing Translational Sciences [NCATS]
# NIH Chemical Genomics Center [NCGC]
# U.S. Environmental Protection Agency [EPA]
# National Institutes of Environmental Health Sciences [NIEHS]
# National Toxicology Program [NTP]
# U.S. Food and Drug Administration [FDA]
# Androgen receptor (AR), a nuclear hormone receptor, plays a critical role in AR-dependent prostate cancer and other androgen related diseases. Endocrine disrupting chemicals (EDCs) and their interactions with steroid hormone receptors like AR may cause disruption of normal endocrine function as well as interfere with metabolic homeostasis, reproduction, developmental and behavioral functions. To identify the compounds that inhibit AR signaling, GeneBLAzer AR-UAS-bla-GripTite cell line (Invitrogen, Carlsbad, CA, USA) containing a beta-lactamase reporter gene under control of an Upstream Activator Sequence (UAS) stably integrated into HEK293 cells was used to screen the Tox21 10K compound library. The cytotoxicity of the Tox21 compound library against the AR-bla cell line was tested in parallel by measuring the cell viability using CellTiter-Glo assay in the same wells.
# Tox21 Assay Protocol Summary:
# AR-bla cells were dispensed at 2,000 cells/5 uL of assay medium per well into black wall/clear-bottom 1536-well plates using a Multidrop Combi (ThermoFisher Scientific, Waltham, MA) dispenser. After the assay plates were incubated at a 37C and 5% CO2 for 4 hr, 23 nL of compounds dissolved in DMSO, positive controls or DMSO only was transferred to the assay plate by a Pintool station (Kalypsys, San Diego, CA), followed by addition of 1 uL of agonist (R1881) in culture medium using a Bioraptr Flying Reagent Dispenser (FRD) workstation (Beckman Coulter, Indianapolis, IN, USA). The plates were incubated at a 37C and 5% CO2 for 16 h. After 1 uL of LiveBLAzerTM B/G FRET substrate was added using a Bioraptr FRD, the plates were incubated at room temperature for 2 h and fluorescence intensity was measured by an Envision plate reader (PerkinElmer, Shelton, CT). For cell viability readout that measures cytotoxicity, 4 ul/well of CellTiter-Glo reagent was added into the assay plates using a Bioraptr FRD. After 30 min incubation at room temperature, the luminescence intensity in the plates was measured using a ViewLux (PerkinElmer) plate reader.
# On the % scale 0 is the no-effect control and ±100 the full control effect.
SMILES,"activity change, negative = cytotoxicity",outcome
COC(=O)c1cc(Cl)cc(Cl)c1,0.609%,
CCCSSCCC,10.6%,
CC(=O)OC1CCCCC1C(C)(C)C (stereo not given),2.29%,
O=C1OCCO1,2.51% [at 78.9 µM],
Cc1c(C(=O)c2c[nH]n(C)c2=O)ccc(S(C)(=O)=O)c1C1=NOCC1,12.2% [at 27 µM],
C[C@@H](O)C(=O)O,0.838% [at 78.9 µM],
CCCCCCC1(C)CCC(=O)O1 (stereo not given),15.4%,
C=Cc1ccc(C(C)(C)C)cc1,0.669%,
Cn1nnc2c(C(N)=O)ncn2c1=O,14.6%,
CC(=O)C(C)O (stereo not given),0.914%,
CO[Si](CCCn1c(=O)n(CCC[Si](OC)(OC)OC)c(=O)n(CCC[Si](OC)(OC)OC)c1=O)(OC)OC,4.89%,
CC(=O)CC(=O)OC(C)(C)C,6.04%,
COc1ccc(CCO)cc1,3.29%,
C=CC(=O)OCC1CCCO1 (stereo not given),3.09%,
C=C(C)[C@@H]1CC=C(C)CC1,1.01%,
Nc1nc(-c2ccccc2)c(Br)c(=O)[nH]1,-13.3%,
Cc1ncc([N+](=O)[O-])n1CC(C)O (stereo not given),17%,
CC(=O)OCC(=O)Nc1cc(C#N)cc(NC(=O)COC(C)=O)c1Cl,-11.1%,
CC(O)COC(C)(C)C (stereo not given),6.22%,
CC1=C(O)C(=O)C(C)O1 (stereo not given),4.98% [at 78.9 µM],

SMILES,"activity change, negative = cytotoxicity",outcome
C=CC(=O)CCCCC,3.56% [at 78.9 µM],
Cn1c(=O)c2[nH]c(Br)nc2n(C)c1=O,-0.273%,
CCC(C)C(=O)OCCc1ccccc1 (stereo not given),0.287%,
CC1(C)O[C@H]2CC(=O)OC[C@]23[C@H]2CC[C@@]4(C)[C@H](c5ccoc5)OC(=O)[C@H]5O[C@]54[C@]2(C)C(=O)C[C@@H]13,9.9%,
COC(=O)c1cccc(Cl)c1,0.15%,
c1ccc2c(CC3=NCCN3)cccc2c1,,inactive
O=C1c2ccccc2C(=O)c2cc(Cl)ccc21,5.05% [at 7.04 µM],
CC1=NN(c2ccc(S(=O)(=O)O)cc2)C(=O)C1,8.26%,
COC(=O)CCCCC(=O)O,0.538%,
C=CCCCC,2.05% [at 78.9 µM],
C=CCCCCCCCCC(=O)OCCCC,-0.0553%,
COc1cc2c(cc1OC)C(=O)C(CC1CCN(Cc3ccccc3)CC1)C2 (stereo not given),-1.22%,
CCCCCCCCCOC(=O)CCCCC(=O)OCCCCCCC,7.25%,
CCOC(=O)CC1(C)OCC(C)O1 (stereo not given),1.44%,
COC(=O)c1ccccc1C(=O)O,-0.0275%,
Cc1cc(C)c(C(=O)O)c(C)c1,-5.14%,
CC(Oc1cc(Cl)ccc1Cl)C(=O)O (stereo not given),0.822%,
CCCCOCC(C)O (stereo not given),4.33% [at 78.9 µM],
CC(=O)OC(C)=O,0.917% [at 78.9 µM],
CC(C)OC(=O)CCC(=O)OC(C)C,1.23%,
